This note sets out measurements from the supplement of paper PMC11732987, “Enantioselective OTUD7B fragment discovery through chemoproteomics screening and high-throughput optimisation” (Communications Chemistry, 2025).

Each structure is given as a SMILES string. A number with no mark means an inactive call.

What all share (experiment): log2 ratio of Biotin-Ahx-Ub-VS probe labelling (fragment/DMSO); higher = less target engagement (more negative = stronger competition), active = hit call of the paper (q ≤ 0.05, log2 ratio ≤ -1)
Holding throughout (conditions): compound concentration: 200 uM; treatment time: 3 h

One test deals with T1, OTUD6B (UniProt Q8N6M0).
T1 sequence (whole entry): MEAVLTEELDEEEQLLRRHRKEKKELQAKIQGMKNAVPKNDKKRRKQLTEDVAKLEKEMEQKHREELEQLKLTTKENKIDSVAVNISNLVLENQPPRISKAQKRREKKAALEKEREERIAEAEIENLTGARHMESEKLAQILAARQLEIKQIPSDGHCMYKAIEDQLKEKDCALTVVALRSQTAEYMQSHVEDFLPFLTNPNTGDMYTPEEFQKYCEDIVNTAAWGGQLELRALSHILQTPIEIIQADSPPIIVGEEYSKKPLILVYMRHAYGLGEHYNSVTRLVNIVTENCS
Summed up:
(§1)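 Global-median-normalised Spectronaut label-free quantities were compared by unpaired t-test, and values are average log2 ratios of fragment over vehicle. Only proteins with ≥2 unique peptides were used. HEK293T lysate (495 µg per sample) was treated in triplicate with fragment at 200 µM or vehicle for 3 h and then with Biotin-Ahx-Ub-VS at 0.5 µM final for 1 h. Labelled DUBs were then NeutrAvidin-enriched, digested with LysC and trypsin, and run by diaPASEF LC-MS/MS.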

Another test addresses T2, OTUD7B (UniProt Q6GQQ9).
T2 sequence (whole entry): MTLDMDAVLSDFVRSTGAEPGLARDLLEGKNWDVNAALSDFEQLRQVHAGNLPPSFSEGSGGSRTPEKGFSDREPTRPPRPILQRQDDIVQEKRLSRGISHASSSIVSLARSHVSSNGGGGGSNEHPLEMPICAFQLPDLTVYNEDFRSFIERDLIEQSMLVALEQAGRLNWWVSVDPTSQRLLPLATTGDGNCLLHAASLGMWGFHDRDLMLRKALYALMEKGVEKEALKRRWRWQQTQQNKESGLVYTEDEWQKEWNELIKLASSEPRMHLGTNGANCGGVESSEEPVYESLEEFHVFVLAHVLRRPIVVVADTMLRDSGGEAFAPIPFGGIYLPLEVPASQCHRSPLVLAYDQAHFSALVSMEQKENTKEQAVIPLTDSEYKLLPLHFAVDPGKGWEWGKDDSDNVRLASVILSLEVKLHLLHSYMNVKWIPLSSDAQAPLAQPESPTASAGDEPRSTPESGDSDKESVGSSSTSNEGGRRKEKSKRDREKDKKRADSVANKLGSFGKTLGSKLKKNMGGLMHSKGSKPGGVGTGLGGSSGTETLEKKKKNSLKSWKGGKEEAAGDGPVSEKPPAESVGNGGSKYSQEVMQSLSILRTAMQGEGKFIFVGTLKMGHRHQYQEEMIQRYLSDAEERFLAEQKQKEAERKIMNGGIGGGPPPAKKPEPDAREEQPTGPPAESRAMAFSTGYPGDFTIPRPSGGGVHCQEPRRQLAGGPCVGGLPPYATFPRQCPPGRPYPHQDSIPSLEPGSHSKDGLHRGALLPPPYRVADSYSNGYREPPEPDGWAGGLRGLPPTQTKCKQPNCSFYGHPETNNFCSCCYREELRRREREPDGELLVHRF
The method, boiled down: as §1

The next test has as its target PRPF8 (UniProt Q6P2Q9). Summed up:
as §1

The target of a further test is T3, PSMD7 (UniProt P51665).
T3 sequence (whole entry): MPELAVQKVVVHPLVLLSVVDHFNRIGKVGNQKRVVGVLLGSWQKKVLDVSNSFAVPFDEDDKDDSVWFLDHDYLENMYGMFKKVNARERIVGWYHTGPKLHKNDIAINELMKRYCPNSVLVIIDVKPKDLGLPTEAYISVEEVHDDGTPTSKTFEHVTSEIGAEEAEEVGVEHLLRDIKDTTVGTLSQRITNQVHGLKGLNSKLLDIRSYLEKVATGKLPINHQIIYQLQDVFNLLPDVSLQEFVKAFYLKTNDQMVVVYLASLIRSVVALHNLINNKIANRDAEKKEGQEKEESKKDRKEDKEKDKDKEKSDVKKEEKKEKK
The method, boiled down: as §1

The target in the next test is UCHL1 (UniProt P09936). Summed up:
as §1

The next test has as its target T4, UCHL3 (UniProt P15374).
T4 sequence (whole entry): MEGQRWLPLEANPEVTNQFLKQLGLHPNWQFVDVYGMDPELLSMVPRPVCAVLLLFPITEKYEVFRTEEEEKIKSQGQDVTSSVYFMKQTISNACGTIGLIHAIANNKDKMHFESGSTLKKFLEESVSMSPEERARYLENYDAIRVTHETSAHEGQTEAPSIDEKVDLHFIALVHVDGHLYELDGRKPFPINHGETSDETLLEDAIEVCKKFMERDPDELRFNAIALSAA
Summed up:
as §1

The target in a further test is T5, UCHL5 (UniProt Q9Y5K5).
T5 sequence (whole entry): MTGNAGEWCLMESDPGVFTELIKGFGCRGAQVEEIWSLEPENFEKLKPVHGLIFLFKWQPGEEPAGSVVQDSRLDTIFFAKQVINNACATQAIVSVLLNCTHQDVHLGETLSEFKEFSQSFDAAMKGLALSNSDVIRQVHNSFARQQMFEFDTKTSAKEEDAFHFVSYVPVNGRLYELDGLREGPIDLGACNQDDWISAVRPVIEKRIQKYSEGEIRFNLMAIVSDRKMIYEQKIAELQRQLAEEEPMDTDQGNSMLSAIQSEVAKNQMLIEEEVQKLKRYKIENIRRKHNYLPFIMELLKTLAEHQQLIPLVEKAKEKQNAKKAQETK
Summed up: as §1

The next test has as its target USP10 (UniProt Q14694). The method, boiled down: as §1
The target in a further test is T6, USP15 (UniProt Q9Y4E8).
T6 sequence (whole entry): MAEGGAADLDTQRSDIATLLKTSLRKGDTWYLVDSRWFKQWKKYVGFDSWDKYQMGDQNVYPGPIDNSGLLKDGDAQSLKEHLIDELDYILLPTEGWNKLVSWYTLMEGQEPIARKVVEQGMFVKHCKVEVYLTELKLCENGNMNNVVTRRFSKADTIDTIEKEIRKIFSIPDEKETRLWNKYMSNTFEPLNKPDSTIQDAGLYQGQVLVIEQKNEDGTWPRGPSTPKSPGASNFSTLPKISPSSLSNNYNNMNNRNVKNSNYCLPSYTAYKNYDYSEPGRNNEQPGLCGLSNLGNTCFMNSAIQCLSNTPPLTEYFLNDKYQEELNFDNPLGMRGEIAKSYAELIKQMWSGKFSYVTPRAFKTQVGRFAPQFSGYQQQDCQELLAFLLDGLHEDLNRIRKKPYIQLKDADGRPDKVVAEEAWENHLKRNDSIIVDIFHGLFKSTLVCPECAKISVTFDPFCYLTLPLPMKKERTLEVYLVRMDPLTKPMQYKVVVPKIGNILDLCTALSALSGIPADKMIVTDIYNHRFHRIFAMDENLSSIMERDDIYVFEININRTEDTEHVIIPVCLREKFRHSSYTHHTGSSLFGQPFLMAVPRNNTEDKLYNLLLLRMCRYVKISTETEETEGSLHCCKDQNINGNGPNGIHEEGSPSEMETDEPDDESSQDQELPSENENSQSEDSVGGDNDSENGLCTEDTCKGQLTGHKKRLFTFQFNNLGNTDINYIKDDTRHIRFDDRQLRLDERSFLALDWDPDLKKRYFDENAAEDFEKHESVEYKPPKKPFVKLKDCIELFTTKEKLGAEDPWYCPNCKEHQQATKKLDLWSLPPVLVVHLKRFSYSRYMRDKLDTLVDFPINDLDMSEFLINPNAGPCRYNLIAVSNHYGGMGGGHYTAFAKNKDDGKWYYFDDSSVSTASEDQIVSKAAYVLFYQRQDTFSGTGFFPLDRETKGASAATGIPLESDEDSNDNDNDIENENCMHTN
The method, boiled down:
as §1

Chain of USP10 (Q14694 whole entry): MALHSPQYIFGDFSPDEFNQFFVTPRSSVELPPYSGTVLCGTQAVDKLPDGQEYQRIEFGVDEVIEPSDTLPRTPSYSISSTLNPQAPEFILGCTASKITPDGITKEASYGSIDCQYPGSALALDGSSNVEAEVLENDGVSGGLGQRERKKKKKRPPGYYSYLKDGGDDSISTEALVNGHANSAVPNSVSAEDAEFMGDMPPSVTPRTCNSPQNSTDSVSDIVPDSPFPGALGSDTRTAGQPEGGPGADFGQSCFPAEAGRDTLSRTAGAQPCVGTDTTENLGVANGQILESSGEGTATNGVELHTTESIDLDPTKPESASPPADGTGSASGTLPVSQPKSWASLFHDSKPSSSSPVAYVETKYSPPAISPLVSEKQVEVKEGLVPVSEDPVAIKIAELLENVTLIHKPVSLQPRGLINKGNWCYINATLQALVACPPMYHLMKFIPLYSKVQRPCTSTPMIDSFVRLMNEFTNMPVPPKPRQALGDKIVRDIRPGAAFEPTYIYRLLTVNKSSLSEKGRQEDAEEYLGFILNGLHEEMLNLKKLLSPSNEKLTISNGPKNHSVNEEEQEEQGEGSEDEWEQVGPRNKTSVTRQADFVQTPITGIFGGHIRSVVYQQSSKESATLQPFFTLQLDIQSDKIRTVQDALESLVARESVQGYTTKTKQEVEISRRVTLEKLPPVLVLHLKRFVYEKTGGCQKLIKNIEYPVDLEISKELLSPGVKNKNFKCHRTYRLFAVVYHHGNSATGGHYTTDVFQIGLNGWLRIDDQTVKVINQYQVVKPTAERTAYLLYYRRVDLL
Chain of UCHL1 (P09936 whole entry, looked up): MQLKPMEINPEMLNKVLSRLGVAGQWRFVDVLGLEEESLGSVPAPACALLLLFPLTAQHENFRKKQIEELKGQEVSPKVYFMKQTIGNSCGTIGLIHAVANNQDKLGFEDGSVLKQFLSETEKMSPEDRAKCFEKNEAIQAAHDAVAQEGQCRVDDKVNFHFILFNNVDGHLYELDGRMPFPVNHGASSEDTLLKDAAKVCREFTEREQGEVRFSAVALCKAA

Regarding `Cc1ccc(CNC(=O)CCl)nc1C.Cl`, the “log2 ratio of Biotin-Ahx-Ub-VS probe labelling” value with OTUD6B was 0.146; with OTUD7B, -0.314; in the test with PRPF8 it was 0.14; with PSMD7 it was -0.305; in the test with UCHL1 it was -1.07 (active); with UCHL3, 0.499. For the same compound, the “log2 ratio of Biotin-Ahx-Ub-VS probe labelling” value was -0.0227 with UCHL5, -0.0933 with USP10 and 0.144 with USP15.
